Common to all, as to test: PBM; 200 nM protein, PBS
What all share (settings): dsDNA, one strand shown

The target in experiment [1] is T1, NKX2-4 (Homo sapiens, UniProt Q9H2Z4 175-261, P217L).
T1 sequence: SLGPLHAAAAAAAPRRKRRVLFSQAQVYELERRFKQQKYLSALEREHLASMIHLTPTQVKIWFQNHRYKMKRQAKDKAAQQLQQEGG

Experiment [2] concerns the target T2, NKX2-4 (Homo sapiens, UniProt Q9H2Z4 175-261, T231S).
T2 sequence: T1 sequence with L43P, T57S

For experiment [3], the target named is T3, NKX2-4 (Homo sapiens, UniProt Q9H2Z4 175-261).
T3 sequence: T1 sequence with L43P

For experiment [4], the target named is T4, NKX2-4 (Homo sapiens, UniProt Q9H2Z4 175-261, R246Q).
T4 sequence: T1 sequence with L43P, R72Q

Where a chain is given by its changes, count along the chain named.

For the sequence TCCACTCA, the binding signal with NKX2-4 [1] is 12.4 upbm affinity estimate (log intensity, higher = more binding, comparable within an allelic series); with NKX2-4 [2], 12.8 upbm affinity estimate (log intensity, higher = more binding, comparable within an allelic series); with NKX2-4 [3], 12.3 upbm affinity estimate (log intensity, higher = more binding, comparable within an allelic series); with NKX2-4 [4], 12.8 upbm affinity estimate (log intensity, higher = more binding, comparable within an allelic series).

Consider CCAGAGAC, for which the binding signal was 9.71 upbm affinity estimate (log intensity, higher = more binding, comparable within an allelic series) in the experiment with NKX2-4 [1]; 9.67 upbm affinity estimate (log intensity, higher = more binding, comparable within an allelic series) with NKX2-4 [2]; 9.71 upbm affinity estimate (log intensity, higher = more binding, comparable within an allelic series) in the experiment with NKX2-4 [3]; 9.63 upbm affinity estimate (log intensity, higher = more binding, comparable within an allelic series) with NKX2-4 [4].

For GATCGGCC, the binding signal with NKX2-4 [1] was 9.8 upbm affinity estimate (log intensity, higher = more binding, comparable within an allelic series); with NKX2-4 [2], 9.89 upbm affinity estimate (log intensity, higher = more binding, comparable within an allelic series); in the experiment with NKX2-4 [3], 9.87 upbm affinity estimate (log intensity, higher = more binding, comparable within an allelic series); with NKX2-4 [4], 9.9 upbm affinity estimate (log intensity, higher = more binding, comparable within an allelic series).

Take CGGCTGTA: the binding signal with NKX2-4 [1] was 9.81 upbm affinity estimate (log intensity, higher = more binding, comparable within an allelic series); in the experiment with NKX2-4 [2], 9.8 upbm affinity estimate (log intensity, higher = more binding, comparable within an allelic series); in the experiment with NKX2-4 [3], 9.77 upbm affinity estimate (log intensity, higher = more binding, comparable within an allelic series); with NKX2-4 [4] it was 9.94 upbm affinity estimate (log intensity, higher = more binding, comparable within an allelic series).

For AGAGTGAG, the binding signal was 11.5 upbm affinity estimate (log intensity, higher = more binding, comparable within an allelic series) in the experiment with NKX2-4 [1]; 11.6 upbm affinity estimate (log intensity, higher = more binding, comparable within an allelic series) with NKX2-4 [2]; 11.4 upbm affinity estimate (log intensity, higher = more binding, comparable within an allelic series) with NKX2-4 [3]; 11.6 upbm affinity estimate (log intensity, higher = more binding, comparable within an allelic series) in the experiment with NKX2-4 [4].

In the case of CAGCCCAG, the binding signal was 9.47 upbm affinity estimate (log intensity, higher = more binding, comparable within an allelic series) with NKX2-4 [1]; 9.32 upbm affinity estimate (log intensity, higher = more binding, comparable within an allelic series) in the experiment with NKX2-4 [2]; 9.45 upbm affinity estimate (log intensity, higher = more binding, comparable within an allelic series) in the experiment with NKX2-4 [3]; 9.54 upbm affinity estimate (log intensity, higher = more binding, comparable within an allelic series) in the experiment with NKX2-4 [4].

GTACTCAA: the binding signal with NKX2-4 [1] was 12.6 upbm affinity estimate (log intensity, higher = more binding, comparable within an allelic series); in the experiment with NKX2-4 [2] it was 13 upbm affinity estimate (log intensity, higher = more binding, comparable within an allelic series); with NKX2-4 [3], 12.5 upbm affinity estimate (log intensity, higher = more binding, comparable within an allelic series); in the experiment with NKX2-4 [4], 13.1 upbm affinity estimate (log intensity, higher = more binding, comparable within an allelic series).

In the case of ATGTGCGC, the binding signal in the experiment with NKX2-4 [1] is 9.81 upbm affinity estimate (log intensity, higher = more binding, comparable within an allelic series); in the experiment with NKX2-4 [2], 9.85 upbm affinity estimate (log intensity, higher = more binding, comparable within an allelic series); with NKX2-4 [3], 9.82 upbm affinity estimate (log intensity, higher = more binding, comparable within an allelic series); in the experiment with NKX2-4 [4] it was 9.8 upbm affinity estimate (log intensity, higher = more binding, comparable within an allelic series).

On to AGTGCTTA, for which the binding signal with NKX2-4 [1] was 12 upbm affinity estimate (log intensity, higher = more binding, comparable within an allelic series); with NKX2-4 [2], 12.2 upbm affinity estimate (log intensity, higher = more binding, comparable within an allelic series); with NKX2-4 [3], 11.9 upbm affinity estimate (log intensity, higher = more binding, comparable within an allelic series); in the experiment with NKX2-4 [4], 12.2 upbm affinity estimate (log intensity, higher = more binding, comparable within an allelic series).

With CAGTGCGC, the binding signal in the experiment with NKX2-4 [1] is 9.85 upbm affinity estimate (log intensity, higher = more binding, comparable within an allelic series); in the experiment with NKX2-4 [2], 9.8 upbm affinity estimate (log intensity, higher = more binding, comparable within an allelic series); with NKX2-4 [3], 9.86 upbm affinity estimate (log intensity, higher = more binding, comparable within an allelic series); with NKX2-4 [4], 9.79 upbm affinity estimate (log intensity, higher = more binding, comparable within an allelic series).

On to ATCCGGCC, for which the binding signal in the experiment with NKX2-4 [1] was 9.77 upbm affinity estimate (log intensity, higher = more binding, comparable within an allelic series); with NKX2-4 [2], 9.8 upbm affinity estimate (log intensity, higher = more binding, comparable within an allelic series); with NKX2-4 [3] it was 9.79 upbm affinity estimate (log intensity, higher = more binding, comparable within an allelic series); with NKX2-4 [4], 9.9 upbm affinity estimate (log intensity, higher = more binding, comparable within an allelic series).

With CTCAAGAG, the binding signal with NKX2-4 [1] was 12.4 upbm affinity estimate (log intensity, higher = more binding, comparable within an allelic series); with NKX2-4 [2], 12.8 upbm affinity estimate (log intensity, higher = more binding, comparable within an allelic series); with NKX2-4 [3], 12.3 upbm affinity estimate (log intensity, higher = more binding, comparable within an allelic series); with NKX2-4 [4], 13 upbm affinity estimate (log intensity, higher = more binding, comparable within an allelic series).

As for GAGTACTC, the binding signal with NKX2-4 [1] was 12.4 upbm affinity estimate (log intensity, higher = more binding, comparable within an allelic series); with NKX2-4 [2], 12.8 upbm affinity estimate (log intensity, higher = more binding, comparable within an allelic series); with NKX2-4 [3] it was 12.3 upbm affinity estimate (log intensity, higher = more binding, comparable within an allelic series); with NKX2-4 [4], 12.9 upbm affinity estimate (log intensity, higher = more binding, comparable within an allelic series).

In the case of CGTTTGGC, the binding signal with NKX2-4 [1] was 9.62 upbm affinity estimate (log intensity, higher = more binding, comparable within an allelic series); in the experiment with NKX2-4 [2], 9.4 upbm affinity estimate (log intensity, higher = more binding, comparable within an allelic series); with NKX2-4 [3], 9.47 upbm affinity estimate (log intensity, higher = more binding, comparable within an allelic series); in the experiment with NKX2-4 [4], 9.6 upbm affinity estimate (log intensity, higher = more binding, comparable within an allelic series).

Consider CACGGCTA, for which the binding signal is 9.31 upbm affinity estimate (log intensity, higher = more binding, comparable within an allelic series) with NKX2-4 [1]; 9.28 upbm affinity estimate (log intensity, higher = more binding, comparable within an allelic series) with NKX2-4 [2]; 9.21 upbm affinity estimate (log intensity, higher = more binding, comparable within an allelic series) in the experiment with NKX2-4 [3]; 9.29 upbm affinity estimate (log intensity, higher = more binding, comparable within an allelic series) in the experiment with NKX2-4 [4].

Consider GACACCGC, for which the binding signal with NKX2-4 [1] is 9.33 upbm affinity estimate (log intensity, higher = more binding, comparable within an allelic series); in the experiment with NKX2-4 [2], 9.29 upbm affinity estimate (log intensity, higher = more binding, comparable within an allelic series); in the experiment with NKX2-4 [3], 9.43 upbm affinity estimate (log intensity, higher = more binding, comparable within an allelic series); in the experiment with NKX2-4 [4], 9.52 upbm affinity estimate (log intensity, higher = more binding, comparable within an allelic series).

Turning to GAAGAGTA, the binding signal with NKX2-4 [1] was 11.9 upbm affinity estimate (log intensity, higher = more binding, comparable within an allelic series); in the experiment with NKX2-4 [2], 12.2 upbm affinity estimate (log intensity, higher = more binding, comparable within an allelic series); in the experiment with NKX2-4 [3], 11.7 upbm affinity estimate (log intensity, higher = more binding, comparable within an allelic series); with NKX2-4 [4], 12.2 upbm affinity estimate (log intensity, higher = more binding, comparable within an allelic series).

Take CCGCTACC: the binding signal with NKX2-4 [1] is 9.71 upbm affinity estimate (log intensity, higher = more binding, comparable within an allelic series); with NKX2-4 [2], 9.7 upbm affinity estimate (log intensity, higher = more binding, comparable within an allelic series); with NKX2-4 [3] it was 9.66 upbm affinity estimate (log intensity, higher = more binding, comparable within an allelic series); in the experiment with NKX2-4 [4], 9.79 upbm affinity estimate (log intensity, higher = more binding, comparable within an allelic series).

Regarding ACGGCGAC, the binding signal in the experiment with NKX2-4 [1] was 9.81 upbm affinity estimate (log intensity, higher = more binding, comparable within an allelic series); with NKX2-4 [2] it was 9.82 upbm affinity estimate (log intensity, higher = more binding, comparable within an allelic series); in the experiment with NKX2-4 [3] it was 9.78 upbm affinity estimate (log intensity, higher = more binding, comparable within an allelic series); with NKX2-4 [4] it was 9.81 upbm affinity estimate (log intensity, higher = more binding, comparable within an allelic series).

With ACGCAGTG, the binding signal in the experiment with NKX2-4 [1] was 9.7 upbm affinity estimate (log intensity, higher = more binding, comparable within an allelic series); with NKX2-4 [2], 9.67 upbm affinity estimate (log intensity, higher = more binding, comparable within an allelic series); with NKX2-4 [3] it was 9.6 upbm affinity estimate (log intensity, higher = more binding, comparable within an allelic series); with NKX2-4 [4], 9.5 upbm affinity estimate (log intensity, higher = more binding, comparable within an allelic series).

Regarding GTCCCACA, the binding signal was 9.65 upbm affinity estimate (log intensity, higher = more binding, comparable within an allelic series) with NKX2-4 [1]; 9.69 upbm affinity estimate (log intensity, higher = more binding, comparable within an allelic series) with NKX2-4 [2]; 9.67 upbm affinity estimate (log intensity, higher = more binding, comparable within an allelic series) with NKX2-4 [3]; 9.68 upbm affinity estimate (log intensity, higher = more binding, comparable within an allelic series) with NKX2-4 [4].

In the case of ACATGCAG, the binding signal is 9.48 upbm affinity estimate (log intensity, higher = more binding, comparable within an allelic series) with NKX2-4 [1]; 9.63 upbm affinity estimate (log intensity, higher = more binding, comparable within an allelic series) with NKX2-4 [2]; 9.52 upbm affinity estimate (log intensity, higher = more binding, comparable within an allelic series) with NKX2-4 [3]; 9.48 upbm affinity estimate (log intensity, higher = more binding, comparable within an allelic series) with NKX2-4 [4].

On to CCGCGGTA, for which the binding signal is 9.81 upbm affinity estimate (log intensity, higher = more binding, comparable within an allelic series) in the experiment with NKX2-4 [1]; 9.73 upbm affinity estimate (log intensity, higher = more binding, comparable within an allelic series) with NKX2-4 [2]; 9.75 upbm affinity estimate (log intensity, higher = more binding, comparable within an allelic series) with NKX2-4 [3]; 9.9 upbm affinity estimate (log intensity, higher = more binding, comparable within an allelic series) with NKX2-4 [4].

Take ATTCTTGA: the binding signal in the experiment with NKX2-4 [1] is 11.5 upbm affinity estimate (log intensity, higher = more binding, comparable within an allelic series); in the experiment with NKX2-4 [2], 11.7 upbm affinity estimate (log intensity, higher = more binding, comparable within an allelic series); in the experiment with NKX2-4 [3], 11.2 upbm affinity estimate (log intensity, higher = more binding, comparable within an allelic series); with NKX2-4 [4], 11.7 upbm affinity estimate (log intensity, higher = more binding, comparable within an allelic series).

Take AACGCCAG: the binding signal with NKX2-4 [1] is 9.74 upbm affinity estimate (log intensity, higher = more binding, comparable within an allelic series); in the experiment with NKX2-4 [2], 9.82 upbm affinity estimate (log intensity, higher = more binding, comparable within an allelic series); in the experiment with NKX2-4 [3], 9.78 upbm affinity estimate (log intensity, higher = more binding, comparable within an allelic series); in the experiment with NKX2-4 [4] it was 9.89 upbm affinity estimate (log intensity, higher = more binding, comparable within an allelic series).

In the case of ACCGTTAC, the binding signal is 9.89 upbm affinity estimate (log intensity, higher = more binding, comparable within an allelic series) with NKX2-4 [1]; 9.95 upbm affinity estimate (log intensity, higher = more binding, comparable within an allelic series) with NKX2-4 [2]; 9.88 upbm affinity estimate (log intensity, higher = more binding, comparable within an allelic series) with NKX2-4 [3]; 9.92 upbm affinity estimate (log intensity, higher = more binding, comparable within an allelic series) with NKX2-4 [4].

Take CTGCGCAG: the binding signal with NKX2-4 [1] is 9.75 upbm affinity estimate (log intensity, higher = more binding, comparable within an allelic series); with NKX2-4 [2], 9.81 upbm affinity estimate (log intensity, higher = more binding, comparable within an allelic series); with NKX2-4 [3], 9.75 upbm affinity estimate (log intensity, higher = more binding, comparable within an allelic series); with NKX2-4 [4] it was 9.93 upbm affinity estimate (log intensity, higher = more binding, comparable within an allelic series).

Values taken from paper PMC11006913.
